In PubChem BioAssay (NCI):
About 83,000 compounds went through this panel and 20% of them were active in at least one assay; those are over-represented in the sample as a whole.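 Interpretation: 100, growth as untreated; towards 0, rising growth inhibition; 0, no net growth; 0 to -100, cell death. Compounds scoring below 10 were considered active.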 Values without a mark were called inactive. The source made the active and inactive calls.

What was measured:
Assay in all cases: NCI-60 one-dose screen, 48 h (100 = growth as untreated, 0 = no growth, -100 = all killed)
SK-MEL-2 melanoma = conditions: 10 µM unless noted
EKVX NSCLC = conditions: 10 µM unless noted
SN12C renal = conditions: 10 µM unless noted
UO-31 renal = conditions: 10 µM unless noted
TK-10 renal = conditions: 10 µM unless noted
ACHN renal = conditions: 10 µM unless noted
CAKI-1 renal = conditions: 10 µM
A498 renal = conditions: 10 µM unless noted
CCRF-CEM leukemia = conditions: 10 µM unless noted
MOLT-4 leukemia = conditions: 10 µM unless noted
SR leukemia = conditions: 10 µM unless noted
RPMI-8226 leukemia = conditions: 10 µM unless noted
OVCAR-8 ovarian = conditions: 10 µM unless noted
OVCAR-5 ovarian = conditions: 10 µM unless noted
OVCAR-4 ovarian = conditions: 10 µM unless noted
SK-OV-3 ovarian = conditions: 10 µM unless noted
IGROV1 ovarian = conditions: 10 µM unless noted
OVCAR-3 ovarian = conditions: 10 µM unless noted
HS 578T breast = conditions: 10 µM unless noted
NCI/ADR-RES ovarian = conditions: 10 µM unless noted

Row | SMILES | growth (SK-MEL-2 melanoma) | growth (EKVX NSCLC) | growth (SN12C renal) | growth (UO-31 renal) | growth (TK-10 renal) | growth (ACHN renal) | growth (CAKI-1 renal) | growth (A498 renal) | growth (CCRF-CEM leukemia) | growth (MOLT-4 leukemia) | growth (SR leukemia) | growth (RPMI-8226 leukemia) | growth (OVCAR-8 ovarian) | growth (OVCAR-5 ovarian) | growth (OVCAR-4 ovarian) | growth (SK-OV-3 ovarian) | growth (IGROV1 ovarian) | growth (OVCAR-3 ovarian) | growth (HS 578T breast) | growth (NCI/ADR-RES ovarian)
1 | CCN(CC)CCCC(C)NCC(=O)NC(c1ccc2c(c1)OCO2)c1cc(Cl)c2cccnc2c1O (stereo unspecified) | 81.4% | 26% | 38.1% | 3.38% (active) | 45.6% | 25.2% | 1.43% (active) | 81.1% | 16.5% | 20.4% | 39.2% | 27.9% | 25.2% | 40.6% | 11.5% | 40.6% | 20.9% | 10.8% | 79.7% | 38.6%
2 | CCCC(=O)NC(c1cccnc1)c1cc(Cl)c2cccnc2c1O (stereo unspecified) | 42.7% | 24% | 44.4% | 22.3% | 47.6% | 20.5% | 34.6% | 89.9% | 25% | 30.3% | 39.6% | 30.7% | 21.9% | 55.6% | 22.7% | 44.4% | 28.5% | 19.7% | 17.3% | 10.2%
3 | O=C(Nc1cccc(-c2nc(-c3ccc(NC(=O)c4cccs4)cc3Cl)no2)c1)Nc1ccc(NC(=O)C2CC2)c(C(F)(F)F)c1 | -50.2% (active) | -34.2% (active) | -51.8% (active) | -23.6% (active) | -28.2% (active) | 0.236% (active) | -67.7% (active) | -89% (active) | 6.43% (active) | -4.78% (active) | -25.9% (active) |  | 2.05% (active) | -14.6% (active) | -81.3% (active) | -30.6% (active) | -40.4% (active) | -54.2% (active) | -27.1% (active) | 45.5%
4 | NC(=S)N/N=C(/C=C/c1cn(-c2ccccc2)nc1-c1ccc(Cl)cc1)c1cc2ccccc2oc1=O | 82.5% | 35% | 44.3% | 28.5% | 89.9% | 43.7% | 45.9% | 69.3% | 8.22% (active) | 23.7% | 39.7% | 41% | 31.3% | 67.3% |  | 85.2% | 36% |  | 69.2% | 25.4%
5 | CN1CCN(c2ccc(NC(=O)Nc3ccc4c(ccn4-c4cccc(C(N)=O)n4)c3)cc2C(F)(F)F)CC1 | 21.1% | 78.4% | 84.1% | 75.6% | 97.4% | 71.8% | 87.1% | 85.3% | 8.43% (active) | 3.75% (active) | 14.6% | -17.5% (active) | 77.6% | 85.3% | 84.9% |  | 80.1% |  | 22.1% | 94.5%
6 | CN1C(=O)N(C)C2Nn3c(s/c(=C\c4ccccn4)c3=O)=NC21 (stereo unspecified) | 102% | 99.7% | 104% | 88.1% | 111% | 100% | 97.1% | 105% | 102% | 110% | 109% | 105% | 101% | 104% | 104% |  | 98.3% | 106% | 113% | 103%
7 | O=C(CCCCCCN1CC(=O)N2[C@@H](c3cccc(Cl)c3)c3[nH]c4ccccc4c3C[C@H]2C1=O)NO | 56% | 70.1% | 65.7% | 60.3% | 57.1% | 87.1% | 47.7% | 72.8% | 17.1% | 17.5% | 39.5% | 15% | 34.8% | 54.3% |  | 51.8% | 4.61% (active) |  | 69.3% | 94.3%
8 | O=C(NNc1nc2cc(F)cc(F)c2n2cccc12)c1ccncn1 | 22% | 7.66% (active) | 19.6% | 17.3% | 10% | 11.6% | 16.5% | 22.2% | 5.12% (active) | 4.2% (active) | 4.42% (active) | 9.13% (active) | 12.5% | 40.9% | 4.29% (active) |  | 15.1% | 8.94% (active) |  | 1.44% (active)
9 | O=C(/C=C1\C=CN(CCCCO)c2ccccc21)n1ccc2ccccc21 | 101% | 89.6% | 98.7% | 74.3% | 117% | 93.7% | 85.7% | 117% | 102% | 102% | 123% | 109% | 97.3% | 102% |  | 97.6% | 89.2% | 111% | 98.7% | 105%
10 | COc1ccc(NS(=O)(=O)c2ccc(-c3cnc(C4CC4)o3)cc2)cc1Cl | 49.9% | 38.2% | 50.4% | 51.8% | 69% | 46.1% | -22.9% (active) | 13.1% | 17.2% | 32.4% | 23.2% |  | 40.4% | 48.8% | 52.5% | 60% | 41.4% | 15.5% | 28.1% | 18.6%
11 | CCN(CC)Cc1c(-c2cccc(OC(F)(F)F)c2)[nH]c2ccc(N3CCCC3)cc2c1=O | 106% | 90.6% | 93.3% | 77.7% | 124% | 98.4% | 77.3% | 104% | 98.4% | 69.4% | 91.4% |  | 96.2% | 92.5% | 101% | 111% | 79.6% | 104% | 87.3% | 92.5%
12 | COc1ccc([C@H]2c3[nH]c4ccccc4c3C[C@@H]3C(=O)N(C4CCN(Cc5ccccc5)CC4)CC(=O)N23)c(OC)c1 | 103% | 64.5% | 75.6% | 42.6% | 103% | 76% | 56.4% | 93.8% | 61.8% | 45.1% | 29.9% | 52.9% | 88.7% | 90% | 82.7% |  | 50.6% | 80.4% | 82.3% | 68.3%
13 | CC(C)(C)OC(=O)N1CCN(S(=O)(=O)/N=C2\NC(=O)NC2=C(Cl)Cl)CC1 | 88.9% | 90.8% | 91.7% | 91.6% | 124% | 99.5% | 98.8% | 83.7% | 29.4% | 89% | 23.6% | 84.7% | 100% | 101% |  |  | 84% | 104% | 72.9% | 99%
14 | CCC(=O)Nc1cc(Nc2cc(NC3CC3)n3ncc(C#N)c3n2)ccc1C | 32.6% | 39.1% | 43.4% | 19.7% | 15.5% | 13.8% | 14.7% | -21.5% (active) | 17.1% | 40.1% | 24.5% |  | 43.4% | 18.4% | 17.1% | 21.6% | 6.78% (active) | 26.2% | -17.4% (active) | 44.2%
15 | COc1ccc(C(=O)n2cc(C=O)c3ccccc32)cc1 | 104% | 97.6% | 94.7% | 70.9% | 123% | 92.4% | 85% | 122% | 103% | 101% | 65.5% | 98.2% | 96.4% | 102% | 111% |  | 93.4% |  | 101% | 94.7%
